Only some compounds are listed: those with a hit (about 8.2% of all), similar ones and a draw of the others.
KB-V1 MDR tox: qHTS assay for MDR1-selective chemotherapeutics: Primary screen using the drug-selected MDR subline cells KB-V1 | KB-V1 MDR cells viability, CellTiter-Glo, 72 h | 3.4% of 400,000 active | Potency, µM (doses to about 46.1 µM), hits mostly cytotoxic; further: on the % scale 0 is the no-effect control and ±100 the full control effect; nearly all actives have a fitted effect of over 60% in size
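KB-V1, DMEM (no phenol red) + 10% FBS; cpd pin-transferred, titration series; 72 h, 37 degrees C; CellTiter-Glo, luminescence. Data normalized, curve-fit.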
ELG1 DNA repair: qHTS screen for small molecules that inhibit ELG1-dependent DNA repair in human embryonic kidney (HEK293T) cells expressing luciferase-tagged ELG1; HEK293T ELG1-luciferase reporter, luminescence, 16 h; DNA damage induced by 5-fluorouridine; Potency, µM (titrated, usually from 46.1 µM), inactives show top-dose activity change, negative = inhibition, hits mostly inhibitors; 2.3% of 330,000 active; AID 504467, 2011; further: on the % scale 0 is the no-effect control and ±100 the full control effect; nearly all actives have a fitted effect of over 55% in size
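HEK293T cells expressing luciferase-tagged ELG1 (2,000/well) received 5-Fluorouridine plus compound or DMSO for 16 hr at 37 °C. Luciferase was read by ONE-Glo luminescence after 30 min at room temperature.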
SW480 rereplic: A quantitative high throughput screen for small molecules that induce DNA re-replication in SW480 colon adenocarcinoma cells; SW480 DNA re-replication, Hoechst DNA content imaging, 48 h; Potency, µM (highest dose often 46.1 µM), without a hit: top-dose re-replication activation, usual class: activators; 1.8% of 340,000 active; AID 624297, 2012; further: % of control where 0% means no effect; nearly all actives have a fitted effect of over 55% in size
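Quantitative HTS format with DMSO vehicle controls; 48 hr drug incubation at 37 C, then 40 min Hoechst staining and scanning imager measurement at 405 nm excitation.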
MCF10A rereplic: A quantitative high throughput screen for small molecules that induce DNA re-replication in MCF 10a normal breast cells; MCF 10A DNA re-replication, Hoechst nuclear intensity, 48 h; Potency, µM (series often up to 46.1 µM), inactives show top-dose activity, positive = re-replication, most hits filed as activators; 2.9% of 350,000 active; AID 624296, 2012; further: % of control where 0% means no effect; nearly all actives have a fitted effect of over 50% in size
KB-3-1 tox: qHTS assay for MDR1-selective chemotherapeutics: Primary screen using the parental adenocarcinoma cell KB-3-1; KB-3-1 viability, CellTiter-Glo ATP luminescence, 72 h; Potency, µM (top dose mostly 46.1 µM), actives largely listed as cytotoxic; 1.4% of 400,000 active; AID 1347075, 2019; further: on the % scale 0 is the no-effect control and ±100 the full control effect; nearly all actives have a fitted effect of over 60% in size
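Cytotoxicity in the drug-sensitive parental line KB-3-1 was scored as loss of CellTiter-Glo luminescence following 72 h incubation with compound. Values come from curve fitting of normalized concentration-response data.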
The depositor's hits bear a star; i = inactive; ? = inconclusive; nt = not tested or not shown; ! = not active in a repeat. The call rests on the fitted dose curve; in most records, active means well fitted curve in the direction sought with a large enough effect; inconclusive means small, poorly fitted or top-dose-only effect, or another doubt; inactive means no such curve, though single readings can be large; an effect the other way counts as inactive or inconclusive. Potency means the concentration at half of the fitted maximal effect.

SMILES	KB-V1 MDR tox	ELG1 DNA repair	SW480 rereplic	MCF10A rereplic	KB-3-1 tox
C(=NNc1nnn(Cc2ccccc2)n1)c1ccccc1	16µM*	nt	nt	nt	?
CC(C)C(NC(=O)c1ccc(C(C)(C)C)cc1)C(=O)NCC(c1ccccc1)N(C)C (stereo not drawn)	?	-9%	-3%	15%	i
COc1ccc(CNS(=O)(=O)c2cc(-c3cc(C)no3)ccc2C)cc1OC	i	23µM*	13%	-2%	i
O=S(=O)(c1ccc(Br)cc1)N1CCN(c2nc(-c3cccs3)nc3ccccc23)CC1	i	nt	nt	nt	i
CC(C)OC(=O)c1cn(-c2ccccc2)nc1-c1ccc2c(c1)OCCO2	7.3µM*	23µM*	2%	?	i
COc1ccc(NC(=O)C2CCN(S(=O)(=O)c3ccc4c(c3)NC(=O)C(C)S4)CC2)cc1 (stereo not drawn)	i	?	-2%	?	i
O=C(COC(=O)Cn1[nH]c(=O)c2ccccc2c1=O)NNC(=O)c1ccc(Br)cc1	i	22%	-4%	6%	i
O=C(COc1ccc(-c2nnc(N3CCCCC3)c3ccccc23)cc1)N1CCCCC1	?	15µM*	10%	?	?
Cc1cccn2c(=O)c3cc(S(=O)(=O)c4ccc(Br)cc4)c(=N)n(C4CCCCC4)c3nc12	i	-1%	?	12%	i
COc1ccc(Cl)cc1C(Nc1cccnc1)c1ccc2cccnc2c1O (stereo not drawn)	?	-11%	7.3µM*	?	?
CCc1ccc(NC(=O)C(=O)NCC(c2ccc3c(c2)OCO3)N2CCN(C)CC2)cc1 (stereo not drawn)	i	nt	nt	nt	i
Nc1ncnc2c1nc(Cl)n2[C@@H]1O[C@H](CO)[C@@H](O)[C@@H]1O	i	nt	nt	nt	?
Cc1ccc(OCC(=O)Nc2cccc(-c3nnc(-c4ccccc4)o3)c2)cc1	2.3µM*	?	5%	3%	i
CCOC(=O)c1c(C)[nH]c(C(=O)OC(C)C(=O)Nc2ccc(C)cc2)c1C (stereo not drawn)	i	nt	nt	nt	i
O=C(Nc1nc(-c2ccc(F)cc2)cs1)c1cccc(N2C(=O)CCC2=O)c1	i	?	-7%	1%	i
O=C(Nc1ccc(Cc2ccncc2)cc1)C1CCC(N2C(=O)C3C4C=CC(C5CC45)C3C2=O)CC1 (stereo not drawn)	12µM*	8.2µM*	14%	?	?
Cc1oc(-c2cccc(Cl)c2)nc1CN1CCCC(C(=O)NCCCN2CCOCC2)C1 (stereo not drawn)	13µM*	0%	12%	?	i
Cc1cccn2cc(COc3ccc(-c4ccccc4)cc3)nc12	?	?	-9%	16µM*	i
CC(=O)c1ccc2noc(-c3ccc(F)cc3)c2c1	i	-18%	-5%	-23%	i
COc1ccc(NC(=O)CN(c2ccc(C)cc2)S(=O)(=O)c2cccs2)cc1	i	nt	nt	nt	i
O=C(NC(NNc1ccc([N+](=O)[O-])cc1)(C(F)(F)F)C(F)(F)F)c1ccc(Cl)cc1	i	-11%	4%	15µM*	i
Cc1cc(C)cc(NS(=O)(=O)c2ccc3c(c2)OCC(C(=O)N2CCCC2)O3)c1 (stereo not drawn)	?	nt	nt	nt	i
CCOc1ncnc2c1sc1nc3c(cc12)COC(C)(C)C3	i	nt	-8%	1%	i
COc1cc2c(cc1OC)C(c1ccco1)CC(=O)N2 (stereo not drawn)	i	?	-22%	-1%	i
C=C(CC)C(=O)c1ccc(OCC(=O)O)c(Cl)c1Cl	i	-13%	?	19µM*!	i
SMILES	KB-V1 MDR tox	ELG1 DNA repair	SW480 rereplic	MCF10A rereplic	KB-3-1 tox
COc1ccc(CC(=O)N[C@@H]2c3cc(OC)c(OC)cc3C[C@H]2O)cc1	i	1%	-3%	?	i
CC(=O)N1CCC(C(=O)Nc2cc(S(=O)(=O)N3CCCCC3)ccc2C)CC1	i	nt	nt	nt	i
CC1CCCN(CCCNC(=O)c2ccc3c(c2)N(Cc2ccc(F)cc2)C(=O)c2ccccc2S3=O)C1 (stereo not drawn)	i	6%	21µM*	2%	i
Cc1cc(CN(C)C(=O)c2cc(COc3ccc(F)cc3Cl)on2)n[nH]1	21µM*	?	1%	-1%	i
O=C(CCl)N(C1CCCC1)C1CCS(=O)(=O)C1 (stereo not drawn)	i	?	21µM*	?	?
N#C/C(=N\O)c1nc2ccccc2s1	i	-8%	0%	-4%	i
CC(=O)Nc1ccc(S(=O)(=O)NCCNS(=O)(=O)c2ccc(NC(C)=O)cc2)cc1	i	-5%	-13%	-1%	i
c1cc2c(cn1)cnc1cscc12	i	8.2µM*	-699%	1%	?
O=C(CCCCn1c(=O)c2ccccc2n(CC(=O)Nc2cccc(F)c2)c1=O)NCCc1ccccc1	i	nt	nt	nt	i
Cc1ccc(C(=O)Cc2ccccc2)o1	i	28%	1µM*	1%	i
Cc1ccccc1NC(=O)CSCc1nc(N)nc(Nc2ccccc2C)n1	i	8%	6%	-5%	i
Cc1ccc(C)c(Nc2nc3nonc3nc2N2CCOCC2)c1	?	4%	0%	-1%	i
COc1ccc(NC(=O)c2cc3c(=O)n(Cc4cccnc4)ccc3nc2C)cc1Cl	i	nt	nt	nt	i
Cc1ccc2cc(C#N)c(N3CCCN(C(=S)NCCCN(C)C)CC3)nc2c1	i	1%	23µM*	3.7µM*	?
COc1cc(S(=O)(=O)N2CCC(O)(c3cccc(C(F)(F)F)c3)CC2)ccc1-n1cnnn1	?	?	?	7.3µM*	i
C=CCn1c(SCC(=O)NCC2CCCO2)nc2c([nH]c3ccccc32)c1=O (stereo not drawn)	i	4.1µM*	-11%	?	i
CCOC(=O)CSc1nc2c(sc(=S)n2-c2ccccc2OC)c(=O)n1Cc1ccco1	9.2µM*	-10%	7%	4%	i
CC1=C(C)C(=O)C(C(CCCCCC(=O)O)c2ccccc2)=C(C)C1=O (stereo not drawn)	nt	nt	-3%	-2%	nt
CCOC(=O)[C@]12CCCC=C1N(Cc1ccccc1)C(=O)[C@H](CC(=O)NCCCOC)C2	i	nt	nt	nt	i
O=C(Nc1ccccc1Sc1ccccc1)c1cnn2c1NC(=C1CC1)C=C2C(F)F	i	nt	nt	nt	?
CCOC(=O)c1ccc(N2CCN(c3ccccc3F)CC2)c(NC(=O)Nc2cccc(OC)c2)c1	?	16µM*	-3%	19%	i
CC(=O)NC1=C(C#N)C(c2ccccc2)c2c(ccc3ccccc23)O1 (stereo not drawn)	6.5µM*	?	?	1.8µM*	18µM*
Cc1cccc2cc(C#N)c(NCCNS(=O)(=O)c3ccc4c(c3)OCCO4)nc12	23µM*	-8%	16µM*	?	i
C[C@@H]1[C@H](c2ccccc2)OCCS(=O)(=O)N1Cc1cccc(Cl)c1	?	nt	nt	nt	i
